The structures appear in SMILES notation. The panel holds about 83,000 compounds, 20% with a hit somewhere; the sample as a whole holds those more often.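 Each cell line was grown in a 96-well plate and treated with one concentration of compound for 48 hours. Values below 10 were considered active.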 Values without a mark were called inactive. Calls of active or inactive are those of the source.

What all share (assay): NCI-60 one-dose screen, 48 h (100 = growth as untreated, 0 = no growth, -100 = all killed)
One assay relates to SK-MEL-2 melanoma. To be noted: 10 µM unless noted.
For another assay, the system named is EKVX NSCLC. The conditions noted are these: 10 µM unless noted.
In the next assay the test system is SN12C renal. To be noted: 10 µM unless noted.
The next assay relates to UO-31 renal. To be noted: 10 µM unless noted.
For the next assay, the system named is TK-10 renal. To be noted: 10 µM unless noted.
A further assay deals with ACHN renal. The conditions noted are these: 10 µM unless noted.
Another assay relates to CAKI-1 renal. The conditions noted are these: 10 µM unless noted.
In another assay the test system is A498 renal. To be noted: 10 µM unless noted.
Another assay concerns CCRF-CEM leukemia. To be noted: 10 µM unless noted.
The test system of a further assay is MOLT-4 leukemia. To be noted: 10 µM unless noted.
Another assay has as its system SR leukemia. The conditions noted are these: 10 µM unless noted.
For the next assay, the system named is RPMI-8226 leukemia. The conditions noted are these: 10 µM unless noted.
The next assay relates to OVCAR-8 ovarian. The conditions noted are these: 10 µM unless noted.
Another assay deals with OVCAR-5 ovarian. The conditions noted are these: 10 µM unless noted.
The next assay concerns OVCAR-4 ovarian. The conditions noted are these: 10 µM.
A further assay has as its system IGROV1 ovarian. The conditions noted are these: 10 µM unless noted.
The test system of another assay is OVCAR-3 ovarian. The conditions noted are these: 10 µM unless noted.
Another assay deals with HS 578T breast. To be noted: 10 µM unless noted.
A further assay has as its system NCI/ADR-RES ovarian. The conditions noted are these: 10 µM unless noted.
In another assay the test system is SK-OV-3 ovarian. To be noted: 10 µM unless noted.

`Cc1cccc(C[C@H](NC(=O)Nc2ccc(Cl)cc2F)C(=O)N[C@@H]2C(=O)N3C[C@H](O)C[C@H]3C(=O)N3CCCC[C@H]3C(=O)N[C@@H](C)C(=O)N3C[C@H](C)C[C@H]3C(=O)O[C@H]2C)c1`: the growth in the assay with SK-MEL-2 melanoma is 0.151% (active); in the assay with EKVX NSCLC, 24.6%; in the assay with SN12C renal, 9.57% (active); in the assay with UO-31 renal it was 10.3%; with TK-10 renal, 29.2%; in the assay on ACHN renal it was 8.94% (active). The growth is 8.12% (active) in the assay on CAKI-1 renal; -4.82% (active) in the assay on A498 renal; 31% in the assay on CCRF-CEM leukemia; 14.7% with MOLT-4 leukemia; 11% with SR leukemia; 6.39% (active) with RPMI-8226 leukemia. Also, the growth with OVCAR-8 ovarian was 13.5%; in the assay on OVCAR-5 ovarian it was 6.86% (active); in the assay on OVCAR-4 ovarian, 7.83% (active); in the assay with IGROV1 ovarian, 9.47% (active); with OVCAR-3 ovarian, -26.4% (active); in the assay on HS 578T breast it was 10.9%.
With `Cc1ccc(NC(=O)N[C@@H](Cc2cc(F)cc(F)c2)C(=O)N[C@@H]2C(=O)N3CCC[C@H]3C(=O)N3CCCC[C@H]3C(=O)N[C@@H](C)C(=O)N3C[C@H](C)C[C@H]3C(=O)O[C@H]2C)cc1`, the growth in the assay on SK-MEL-2 melanoma was 35.2%; with EKVX NSCLC, 28.2%; in the assay on SN12C renal, 18.1%; in the assay on UO-31 renal, 25.2%; in the assay on TK-10 renal, 47.6%; in the assay on ACHN renal it was 23.6%. The growth was 13.7% in the assay with CAKI-1 renal; -1.49% (active) in the assay with A498 renal; 54.8% in the assay on CCRF-CEM leukemia; 30.9% in the assay on MOLT-4 leukemia; 31.3% in the assay with SR leukemia; 20.1% in the assay on RPMI-8226 leukemia. Besides, the growth with OVCAR-8 ovarian was 18.5%; in the assay with OVCAR-5 ovarian, 34.6%; in the assay with OVCAR-4 ovarian it was 11.3%; in the assay on IGROV1 ovarian it was 45.9%; with OVCAR-3 ovarian, 19.8%; in the assay with HS 578T breast, 35.6%.
`Cc1ncc(C(=O)Nc2ccc(CN3CCN(C)CC3)c(C(F)(F)F)c2)cc1C#Cc1c(N)ncc2ccc(C#N)cc12`: the growth in the assay with SK-MEL-2 melanoma was 39.7%; in the assay with EKVX NSCLC it was 57.5%; in the assay on SN12C renal it was 32.9%; in the assay with UO-31 renal, 19.3%; in the assay with TK-10 renal it was 37%; in the assay on ACHN renal, 12.3%. The growth with CAKI-1 renal was 16.1%; in the assay with A498 renal, 6.65% (active); in the assay with CCRF-CEM leukemia, 38.1%; in the assay on MOLT-4 leukemia, 37.3%; in the assay on SR leukemia it was 16.1%; in the assay on RPMI-8226 leukemia, 40.6%. Also, the growth is 53.2% in the assay with OVCAR-8 ovarian; 41.2% with OVCAR-5 ovarian; 44.5% with OVCAR-4 ovarian; 10.4% with IGROV1 ovarian; 37.8% with OVCAR-3 ovarian; 26.9% in the assay on HS 578T breast. In addition, the growth in the assay with NCI/ADR-RES ovarian was 61.7%.
As for `CCN1c2ccccc2C(Cl)(c2ccc(N(C)C)cc2)c2ccccc21`, the growth with SK-MEL-2 melanoma is 81.5%; in the assay on EKVX NSCLC, 69.1%; in the assay on SN12C renal it was 46.1%; with UO-31 renal it was 57.6%; in the assay on TK-10 renal, 62.8%; in the assay on ACHN renal it was 72.7%. Moreover, the growth in the assay with CAKI-1 renal is 62.9%; with A498 renal, 135%; in the assay on CCRF-CEM leukemia it was 17%; in the assay on MOLT-4 leukemia, 65.6%; in the assay on SR leukemia it was 22.6%; with RPMI-8226 leukemia it was -28.8% (active). Besides, the growth was 17.9% in the assay on OVCAR-8 ovarian; 107% in the assay with OVCAR-5 ovarian; 75.2% in the assay on OVCAR-4 ovarian; -20.3% (active) with IGROV1 ovarian; 23.2% in the assay with OVCAR-3 ovarian; 102% with HS 578T breast.
As to `Cn1cc(-c2noc(C(=O)c3cn(C)c4ncc(Br)cc34)n2)c2ccccc21`, the growth in the assay on SK-MEL-2 melanoma is 95.4%; with EKVX NSCLC it was 85.5%; in the assay on SN12C renal it was 94.8%; with UO-31 renal, 79.3%; in the assay with TK-10 renal, 107%; with ACHN renal it was 102%. Besides, the growth is 89.5% with CAKI-1 renal; 75.3% with A498 renal; -49.1% (active) in the assay on CCRF-CEM leukemia; 105% in the assay with MOLT-4 leukemia; 95.6% in the assay with SR leukemia; 84.6% with RPMI-8226 leukemia. In addition, the growth in the assay with OVCAR-8 ovarian is 101%; with OVCAR-5 ovarian, 90.2%; in the assay with OVCAR-4 ovarian, 100%; in the assay with IGROV1 ovarian it was 87.8%; in the assay on OVCAR-3 ovarian, 106%; in the assay on HS 578T breast, 99.7%. In addition, the growth in the assay with NCI/ADR-RES ovarian was 106%.
As for `CC(C)(C)OC(=O)N1C=C/C(=C\Cn2cc(-c3ccccc3)nn2)CC1`, the growth in the assay with SK-MEL-2 melanoma is 64%; in the assay on EKVX NSCLC, 79.8%; with SN12C renal it was 73.7%; in the assay on UO-31 renal, 54.6%; in the assay with TK-10 renal, 98.6%; in the assay on ACHN renal, 68.7%. In addition, the growth in the assay with CAKI-1 renal is 67%; in the assay with A498 renal it was 54.2%; with CCRF-CEM leukemia, 2.78% (active); in the assay on MOLT-4 leukemia, 65.2%; with SR leukemia, 57.9%; with RPMI-8226 leukemia, 62.9%. In addition, the growth with OVCAR-8 ovarian is 74.9%; in the assay with OVCAR-5 ovarian it was 104%; with OVCAR-4 ovarian, 18%; in the assay on IGROV1 ovarian, 82.7%; in the assay on OVCAR-3 ovarian, 86.6%; in the assay on HS 578T breast, 84.1%. Further, the growth with NCI/ADR-RES ovarian was 76.9%.
For the molecule `O=c1c2c3c(sc2n2cnnc2n1Cc1ccccc1)CCCC3`, the growth in the assay with SK-MEL-2 melanoma is 97.6%; with EKVX NSCLC, 71.2%; with SN12C renal, 105%; in the assay with UO-31 renal it was 7.39% (active); in the assay on TK-10 renal it was 115%; in the assay on ACHN renal, 99.1%. The growth in the assay on CAKI-1 renal is 95.3%; with A498 renal, 92.1%; with CCRF-CEM leukemia, 82.4%; in the assay with MOLT-4 leukemia, 86.3%; in the assay with SR leukemia, 78.6%; in the assay on RPMI-8226 leukemia it was 72.8%. Further, the growth in the assay with OVCAR-8 ovarian is 97.4%; with OVCAR-5 ovarian it was 89.6%; with OVCAR-4 ovarian, 106%; in the assay with SK-OV-3 ovarian, 106%; with OVCAR-3 ovarian, 98%; with NCI/ADR-RES ovarian, 96.9%.
Turning to `O=C(Nc1ccc(CN2CCOCC2)c(C(F)(F)F)c1)c1nc2ccc3[nH]ncc3c2c2c1CCCC2`, the growth with SK-MEL-2 melanoma is 103%; with EKVX NSCLC, 87.3%; in the assay with SN12C renal, 94.4%; with UO-31 renal, 73%; in the assay with TK-10 renal, 104%; in the assay on ACHN renal, 91.5%. The growth in the assay on CAKI-1 renal was 80.9%; in the assay on A498 renal it was 113%; in the assay on CCRF-CEM leukemia, 84.8%; in the assay on MOLT-4 leukemia it was 76.3%; with SR leukemia, 95.8%; with RPMI-8226 leukemia, 83.3%. In addition, the growth in the assay with OVCAR-8 ovarian was 93.5%; with OVCAR-5 ovarian it was 104%; in the assay with OVCAR-4 ovarian, 91%; with IGROV1 ovarian it was 95.8%; in the assay with OVCAR-3 ovarian, 102%; in the assay with HS 578T breast, 95.7%. The growth in the assay with NCI/ADR-RES ovarian was 96.3%.
